Screen size: about 310,000 compounds; about 18,000 (5.8%) were called active. About 22% were inconclusive and are not listed. What follows is part of a selection rich in actives, with near analogues and random picks from the rest. Where a call stands in place of a potency, no number is given. Unmarked numbers belong to inactive results. The call rests on the fitted dose curve; in most records, active means well fitted inhibition curve with a large enough effect; inconclusive means small, poorly fitted or top-dose-only effect, or another doubt; inactive means no such curve, though single readings can be large or run the other way. Non-standard residues stand in square brackets, D forms with d. Residues, ends and D or L forms follow the SMILES beside them. *: point of attachment. PhAc = O=C(Cc1ccccc1)*
assay: Primary qHTS for delayed death inhibitors of the malarial parasite plastid, 48 hour incubation; details: P. falciparum luciferase growth in erythrocytes; series mostly up to 28.7 µM
How it was run: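 Luciferase-expressing P. falciparum in infected erythrocytes (2% hematocrit, 0.1% parasitemia final) in RPMI 1640/0.5% Albumax were exposed to compound for 48 hours at 37 C, 5% CO2; growth read as luminescence.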
Potency means the concentration at half of the fitted maximal effect.

Row | Compound | Potency | activity change, negative = inhibition
1 | Cn1nc(C(F)(F)F)c2cc(NC(=O)OCC(C)(C)C)sc21 | 2.33 µM (active) | 
2 | COc1cc2cc(C(=O)N/N=C/c3cccc(OC)c3OC)[nH]c2cc1OC | inactive | 
3 | COc1ccc(C)cc1NC(=O)CSc1nnc(CC(=O)Nc2ccccc2F)n1C | inactive | 
4 | Cc1ccc(NC(=O)CSc2cccc3cccnc23)c(C)c1 | inactive | 
5 | O=C(c1cccc(S(=O)(=O)Nc2ccccc2Cl)c1)N1CCN(C(=O)c2ccco2)CC1 | inactive | 
6 | O=C1CC2(CCN(C(=O)COc3ccc(F)cc3)CC2)Oc2ccccc21 | inactive | 
7 | C[C@@H]1CC[C@@]2(OC1)O[C@H]1C[C@H]3[C@@H]4CC=C5C[C@@H](O)[C@H](O)C[C@]5(C)C4CC[C@]3(C)[C@H]1[C@@H]2C (some centres not stated) | inactive | 
8 | CCCCn1c(SCC(=O)N2CCCC2=O)nc2cc(S(N)(=O)=O)ccc21 | inactive | 
9 | COC(=O)c1cc(S(=O)(=O)NCC2CCN(Cc3ccc(Cl)cc3)CC2)cn1C | inactive | 
10 | COc1cc(NS(=O)(=O)c2ccc(NC(=S)NC(=O)c3ccccc3)cc2)nc(OC)n1 | inactive | 
11 | CCOc1ccc(NC(=S)N2CCC(NC(=O)c3ccccc3)CC2)cc1 | inactive | 
12 | CCOC(=O)C1=C(COC(=O)[C@H](C)NS(=O)(=O)c2ccccc2F)NC(=O)NC1C (some centres not stated) | inactive | 
13 | CCCCCCC(=O)Nc1nc(C)c(-c2csc(Nc3cc(Cl)ccc3OC)n2)s1 | 4.65 µM (active) | 
14 | Cc1nnc(SCc2ccc(C(=O)c3ccc(Cl)cc3)o2)n1-c1ccccc1 | 14.7 µM (active) | 
15 | O=C(N/C(=C\c1ccc([N+](=O)[O-])cc1)C(=O)N1CCCCC1)c1ccco1 | inactive | 
16 | Oc1c(Cl)cc(Cl)c(Cl)c1Cc1c(O)c(Cl)cc(Cl)c1Cl | 11.7 µM (active) | 
17 | CC(C)C[C@@H](NC(=O)[C@H]1CCCN1C(=O)Cc1ccccc1)C(N)=O (PhAc-[dP]-[dL]-NH2) |  | 8.09% [at 0.00184 µM]
18 | Cc1cccn2c(=O)c(/C=C(\C#N)S(=O)(=O)c3ccc(Cl)cc3)c(N3CCC(C(N)=O)CC3)nc12 | inactive | 
19 | Cc1nn(C)c(Cl)c1CN1CCC(Oc2ccc(C(=O)N3CCCC3)cc2)CC1 | inactive | 
20 | CC1(C)CCc2nc(SCc3ccccc3)c(C#N)cc2C1 | 5.22 µM (active) | 
21 | CC(CC(=O)N1CCN(c2ccccc2)CC1)c1ccccc1 (configuration not stated) | inactive | 
22 | C/C(=N\OCC(=O)O)c1ccc(Cl)cc1 | inactive | 
23 | CCOc1cc(N2CCOCC2)c(OCC)cc1NC(=O)C1=NN(c2cccc(C)c2)C(=O)CC1 | inactive | 
24 | CCCCc1nc2ccccc2c(NC(=O)CN2CCN(C)CC2)c1CCC | inactive | 
25 | COc1ccc(C(C)NC(=O)C23CC4CC(CC(C4)C2)C3)cc1 (configuration not stated) | inactive | 

Row | Compound | Potency | activity change, negative = inhibition
26 | COc1ccc(CNC(=O)C(NS(=O)(=O)c2cccc3nsnc23)C(C)C)cc1 (configuration not stated) | inactive | 
27 | Cc1ccc(-n2c(Cc3cccs3)nnc2SCC(=O)OC(C)C)cc1 | 11.7 µM (active) | 
28 | COc1cc(NC(=O)c2cc([N+](=O)[O-])ccc2Br)ccc1NC(=O)c1ccco1 | inactive | 
29 | CCc1ccc(NC(=O)Cn2ncn3c(cc4ccccc43)c2=O)cc1 | inactive | 
30 | CCN1CCCC1Cn1cnc2c([nH]c3cc(OC)ccc32)c1=O (configuration not stated) | inactive | 
31 | COc1ccccc1NC1=NC(c2ccc(Cl)cc2)N=C(N)N1 (configuration not stated) | 10.4 µM (active) | 
32 | Cc1ccc(CCN2CC(C(=O)NCCc3ccccc3)CC2=O)cc1 (configuration not stated) | inactive | 
33 | O=C(CC1Nc2ccccc2NC1=O)Nc1ccccc1NC(=O)CC1Nc2ccccc2NC1=O (configuration not stated) | inactive | 
34 | Cn1c(=O)c2c(ncn2CC(COCc2ccccc2Cl)OCc2ccccc2Cl)n(C)c1=O (configuration not stated) | 8.28 µM (active) | 
35 | O=C(Cn1nc(C(=O)O)c2ccccc2c1=O)Nc1ccc(F)cc1 | inactive | 
36 | COc1ccc(OC)c(C(=O)c2ccc(Cl)cc2)c1 | inactive | 
37 | CCCOc1cccc(C(=O)Nc2ccccc2C(=O)N2CCN(C)CC2)c1 | inactive | 
38 | O=C(O)CSCC(=O)Nc1cccc(C(F)(F)F)c1 | inactive | 
39 | COc1ccc(C(=O)OCC(=O)N2CC(=O)Nc3ccccc32)cc1Br | inactive | 
40 | NC(=O)c1cc(-c2cccnc2)nc2ccc(Br)cc12 | inactive | 
41 | O=C(NCC(=O)N1CCN(c2ccccc2F)CC1)c1cccs1 | inactive | 
42 | O=S1(=O)CCO[C@H]2Cc3ccccc3[C@H]2N1Cc1ccccc1 | inactive | 
43 | CN1c2ccc([N+](=O)[O-])cc2C(C)(C)C12C=Cc1cc(C(=O)O)ccc1O2 (configuration not stated) |  | 16.2% [at 0.00184 µM]
44 | O=C(NCCS(=O)(=O)N1CCN(c2ccccc2)CC1)c1ccco1 | inactive | 
45 | Cn1c(C(=O)NCCCN2CCN(c3cccc(Cl)c3)CC2)cc2c(=O)n(C)c3ccccc3c21 | inactive | 
46 | CC(C)N(C(=O)Cn1cc(S(=O)(=O)CC(=O)N2CCOCC2)c2ccccc21)C(C)C | inactive | 
47 | CN(C)CCN(C(=O)C1=COCCO1)c1nc2ccc(Cl)cc2s1 | inactive | 
48 | O=C(O)c1ccc(Cn2c(=S)[nH]c3cc(Cl)ccc3c2=O)cc1 | inactive | 
49 | CCC(=O)Nc1ccc2nc(C)n(Cc3ccccc3Cl)c(=O)c2c1 | 13.1 µM (active) | 
50 | c1ccc2sc(N3CCNCC3)nc2c1 | inactive | 

Row | Compound | Potency | activity change, negative = inhibition
51 | CC(C)CCN(C(=O)c1csnn1)C(C(=O)NC1CCCC1)c1ccccc1 (configuration not stated) | inactive | 
52 | Cn1c(=O)c(=O)n(C)c2cc(S(=O)(=O)CCC(=O)N3CCCCC3)ccc21 | inactive | 
53 | Cc1ccc(S(=O)(=O)N[C@@H](Cc2ccccc2)C(=O)N2CCC(C(=O)N[C@H](C(=O)O)C(C)O)CC2)cc1 (some centres not stated) | inactive | 
54 | OC(Cn1c2ccccc2c2ccccc21)C[n+]1ccccc1 (configuration not stated) | 7.38 µM (active) | 
55 | Cc1ccc(C(=O)NNC(=O)C(C)Oc2ccc3ccccc3c2)o1 (configuration not stated) | inactive | 
56 | COc1cc(-c2n[nH]c(=S)n2Cc2ccccc2)cc(OC)c1OC | inactive | 
57 | O=C(COc1ccccc1)NCCc1nc2ccccc2[nH]1 | inactive | 
58 | O=S(=O)(Nc1ccccc1)c1ccc(NS(=O)(=O)c2cccs2)cc1 | inactive | 
59 | CC(CN1CCOCC1)OC(=O)c1ccc(Cl)cc1Cl (configuration not stated) | inactive | 
60 | N#Cc1c(-c2ccccc2)nc(SCc2ccc([N+](=O)[O-])cc2)[nH]c1=O | inactive | 
61 | CCN1C(=O)[C@H]2[C@@H](c3ccc(-c4ccc(OC)cc4)cc3)N[C@@](Cc3ccccc3)(C(=O)OC)[C@H]2C1=O | 9.28 µM (active) | 
62 | CCc1ccc(N(CC(=O)NCc2cccnc2)S(=O)(=O)c2ccccc2)cc1 | inactive | 
63 | Cc1ccc(S(=O)(=O)N(Cc2ccc(Cl)cc2)c2ccccc2C(=O)NCc2cccnc2)cc1 | 13.1 µM (active) | 
64 | O=C(NC(=S)Nc1ccccc1N1CCCCC1)c1ccc(F)cc1 | 8.28 µM (active) | 
65 | CCOCCCNC(=O)c1cc2c(=O)n3ccccc3nc2s1 | inactive | 
66 | Cc1nn(Cc2ccccc2)c(C)c1C(=O)NCCCN1CCCC1=O | inactive | 
67 | COc1ccc2c(c1)SC(C)CC2=O (configuration not stated) | inactive | 
68 | O=C(CCc1c[nH]c2ccccc12)NCCOc1ccccc1 | inactive | 
69 | CC1CC(C)CN(C(=O)COC(=O)c2ccc3ncsc3c2)C1 (configuration not stated) | inactive | 
70 | NC1=NC(=O)S/C1=C\c1ccc(O)cc1 | inactive | 
71 | CN1C(=O)C2(OCCCO2)c2cc(Cl)ccc21 | inactive | 
72 | COc1ccc(S(=O)(=O)N2CCC(C(=O)N3CCCC3)CC2)cc1C | inactive | 
73 | CCC(Cc1ccccc1)NS(=O)(=O)c1ccc2c(c1)NC(=O)CS2 (configuration not stated) | inactive | 
74 | Cc1ccc(NS(=O)(=O)c2ccc(-c3ccc(=O)[nH]n3)o2)c(C)c1 | inactive | 
75 | Cc1cc(C)cc(NC(=S)NC2CC3CCCC(C2)N3Cc2cccs2)c1 (configuration not stated) | 9.28 µM (active) | 

Row | Compound | Potency | activity change, negative = inhibition
76 | O=S(=O)(c1ccc(-c2ccno2)s1)N1CCCCC1 | inactive | 
77 | COc1ccc(C2Nc3ccccc3C(=O)N2Cc2ccccc2)cc1Cn1nnc2ccccc21 (configuration not stated) | 3.7 µM (active) | 
78 | Cc1c(Cl)cccc1NC(=S)NCC(O)c1ccccc1 (configuration not stated) | inactive | 
79 | O=C(CNC(=O)c1ccc(Br)o1)Nc1ccccc1 | inactive | 
80 | COc1ccc(-c2nn(-c3ccccc3)cc2CN2CCCO2)c(F)c1 | inactive | 
81 | O=C(CN1CCc2cc3c(cc2C1)OCCCO3)Nc1ccccc1 | inactive | 
82 | CC(C)N(C(=O)COC(=O)c1ccccc1C(=O)N1CCN(c2ccc(F)cc2)CC1)C(C)C | inactive | 
83 | COc1cccc(C(C(=O)NC2CCCC2)N(C(=O)c2ccco2)c2cccc(C(C)=O)c2)c1OC (configuration not stated) | 1.85 µM (active) | 
84 | N#Cc1c(-c2ccccc2)c(-c2ccccc2)n[nH]c1=O | inactive | 
85 | O=C(NCCN1C(=O)S/C(=C\c2cccnc2)C1=O)c1cccc(OC(F)F)c1 | inactive | 
86 | CCCNC(=O)c1ccc(N2CCC3(CC2)CC(c2cccc(Br)c2)=NO3)c(NC(=O)c2ccco2)c1 | 0.738 µM (active) | 
87 | O=C(Nc1cc2c3c(c1)CC(=O)N3CCC2)c1ccccc1F | inactive | 
88 | Cc1c(-c2nn(C)c(=O)c3ccccc23)oc2ccc(F)cc2c1=O | 2.62 µM (active) | 
89 | O=C(NCCNc1ccccc1[N+](=O)[O-])c1ccccc1F | inactive | 
90 | Cc1ccc(-c2c[n+](CC(=O)Nc3ccccc3)c3n2CCC3)cc1 | 7.38 µM (active) | 
91 | Cc1nc2cc(-c3ccc(F)cc3)nn2c(N2CCOCC2)c1C | inactive | 
92 | O=C(NCc1ccccc1Cl)C1CCN(c2ncnc3c2nc2n3CCCCC2)CC1 | inactive | 
93 | Cc1cc(S(=O)(=O)c2cc3ccc(O)c(C)c3oc2=O)ccc1F |  | 8.19% [at 0.00184 µM]
94 | COCCNC(=O)COc1ccc(C)c(C)c1 | inactive | 
95 | COc1ccccc1CNC(=O)Cn1cc2c(n1)CCCC2 | inactive | 
96 | COc1ccc(C(=O)OCC(=O)c2ccc(C)c(S(=O)(=O)N3CCOCC3)c2)cc1OC | inactive | 
97 | COc1ccc(/C=N/NC(=O)c2ccccc2)cc1OS(=O)(=O)c1ccccc1 | 9.28 µM (active) | 

Reference: PubChem BioAssay AID504832 (National Center for Advancing Translational Sciences (NCATS), 2011)
